Pol eta inh = inhibitors of human DNA polymerase eta; 1.2% of 390,000 active; AID 588591; Potency, µM (highest dose often 114 µM), hits mostly inhibitors; recombinant Pol eta, fluorescent DNA replication assay; Q9Y253
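Fluorescent replication assay: 50 nM final substrate added after a 15 min room-temperature compound preincubation with 10 nM enzyme. Signal taken at 0 min and again at 10 min.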
Pol iota inh = DNA polymerase iota (human) inhibition. AID 588590. Potency, µM (doses to about 115 µM), most hits filed as inhibitors. Q9UNA4. Pol iota fluorescent replication assay, 10 min. 1% of 390,000 active
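Pol iota at 10 nM preincubated 15 min with compounds at room temperature; reaction started with fluorescent substrate, 50 nM final. Fluorescence read kinetically at 0 and 10 min; buffer-only wells as negative control.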
POLK inh = DNA polymerase kappa (human) inhibition. AID 588579. 0.53% of 400,000 active. Q9UBT6. Potency, µM (top dose mostly 107 µM), usual class: inhibitors. purified Pol kappa, fluorescent DNA synthesis assay, 10 min
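10 nM Pol kappa was preincubated with compounds for 15 min at room temperature. Reaction started with 50 nM (final) substrate. Fluorescence read kinetically at 0 and 10 min.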
PI5P4K alpha inh = inhibitors of human PI5P4K alpha; P48426; PI5P4Kalpha enzyme, ADP-Glo luminescence, 60 min; hits give low values; max response, %; 1.2% of 330,000 active; AID 652105; active means max response of -50% or lower; inconclusive means between -30% and -50%; inactive means -30% or higher; further: value at the top dose of about 77 µM
Target sequence (P48426 whole entry, looked up): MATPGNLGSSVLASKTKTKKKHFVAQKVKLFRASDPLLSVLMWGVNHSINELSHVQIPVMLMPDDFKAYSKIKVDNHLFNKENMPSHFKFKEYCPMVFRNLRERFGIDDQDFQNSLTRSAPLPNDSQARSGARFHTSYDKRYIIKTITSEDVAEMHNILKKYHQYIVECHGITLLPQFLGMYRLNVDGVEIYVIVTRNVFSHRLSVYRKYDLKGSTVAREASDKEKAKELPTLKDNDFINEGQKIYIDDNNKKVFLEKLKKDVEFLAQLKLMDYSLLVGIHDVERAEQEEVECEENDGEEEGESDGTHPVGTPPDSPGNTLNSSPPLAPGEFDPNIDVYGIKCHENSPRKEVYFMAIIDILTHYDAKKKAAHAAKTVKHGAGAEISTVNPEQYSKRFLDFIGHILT
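Luminescence from ADP-Glo served as readout of PI5P4Kalpha activity in a qHTS format. Reaction: enzyme, substrate, compound, ATP at 5 microM final, 60 min at RT.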
POLB inh = DNA polymerase beta (human) inhibition | 1.3% of 340,000 active | Potency, µM (doses to about 114 µM), most hits filed as inhibitors | P06746 | Pol beta primer extension/strand displacement, fluorescence kinetic | AID 485314
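Curves were derived by four-parameter Hill fits of normalized qHTS data. The kinetic fluorescent primer-extension read was taken at 0 and 10 min after 50 nM substrate, following a 15 min room-temperature preincubation of 10 nM enzyme with compounds.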
WRN helicase inh = blocks human WRN helicase | Q14191 | WRN helicase unwinding, fluorescent forked duplex, kinetic | Potency, µM (titrated, usually from 114 µM), most hits filed as inhibitors | 0.46% of 360,000 active | AID 651768; further: nearly all actives have a fitted effect of over 55% in size
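WRN at 20 nM final preincubated with compound 15 min at room temperature; reaction started with 100 nM fluorophore/quencher forked duplex oligonucleotide and 2 mM ATP final. Unwinding followed kinetically by red fluorescence (ex 525, em 598 nm).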
Of the large screens only hits and unclear results are named; the others gave an inactive call; ! = not confirmed by another sample. An excerpt weighted towards active compounds, which were near 2.8% of everything screened. Unless noted, the call rests on the fitted dose curve; in most records, active means well fitted curve in the direction sought with a large enough effect; inconclusive means small, poorly fitted or top-dose-only effect, or another doubt; inactive means no such curve, though single readings can be large; an effect the other way counts as inactive or inconclusive.

Cc1ccc(NC(=O)NNC(=O)c2cc3ccccc3cc2O)cc1C	Pol iota inh inconclusive, POLB inh inconclusive
Cc1ccc(NC(=O)CC(=O)Nc2ccc(C)cc2C)c(C)c1	none
CC(C)c1onc(-c2c(Cl)cccc2Cl)c1COc1ccc(/C=C/c2cccc(C(=O)O)c2)c(Cl)c1	POLK inh 29.9µM (no result: Pol eta inh, Pol iota inh, PI5P4K alpha inh, POLB inh, WRN helicase inh)
CCOC(=O)CN(Cc1ccccc1)C(C(=O)NC1CCCCC1)c1ccccc1 (centres undefined)	none (no result: PI5P4K alpha inh, WRN helicase inh)
O=C(O)C1Nc2c(C(=O)N3CCOCC3)cccc2C2C=CCC12 (centres undefined)	Pol eta inh 3.2µM, Pol iota inh 11µM, POLK inh 45µM, PI5P4K alpha inh -62, POLB inh 20µM, WRN helicase inh 56µM
C=CCNc1n[nH]c(=S)s1	none (no result: Pol iota inh, POLK inh, POLB inh)
Cc1ccccc1CNC(=O)Nc1ccc2c(c1)N(C)C(=O)c1ccccc1S2	none (no result: PI5P4K alpha inh, WRN helicase inh)
Clc1ccc2nccnc2c1	none (no result: Pol eta inh, PI5P4K alpha inh, POLB inh, WRN helicase inh)
CCOc1cc(/C=N/N=C2/NC(=O)C(CC(=O)O)S2)ccc1OCc1ccccc1Cl (centres undefined)	Pol eta inh inconclusive, POLB inh 28.2µM
C(=N\Nc1nc2ccccc2s1)/c1cccs1	none (no result: PI5P4K alpha inh)
CCN(CC)C(=O)c1cccc(-c2csc(C(C)(O)c3cccc(F)c3)n2)c1 (centres undefined)	none (no result: Pol eta inh, Pol iota inh, POLK inh, POLB inh)
N#CC1(NC(=O)COC(=O)/C=C/c2ccc3ccccc3n2)CCCCC1	Pol eta inh inconclusive, Pol iota inh 45µM, POLK inh inconclusive, PI5P4K alpha inh inconclusive, POLB inh 13µM
COc1ccc(CC2=C(O)c3ccccc3C(=O)C2=O)cc1	Pol iota inh inconclusive
COC(=O)CCC/C=C1/SCC(NC(=O)c2ccccc2)C1=O (centres undefined)	Pol eta inh inconclusive, Pol iota inh 44.7µM
Cc1ccc(CNC(=O)C(C)n2c(=O)cc(C(F)(F)F)c3c(C)nn(C)c32)cc1 (centres undefined)	none (no result: PI5P4K alpha inh, WRN helicase inh)
C[C@@H]1CC[C@]2(O[C@H](CCO)C[C@H](O)[C@H]2O)O1	none (no result: POLB inh)
Cc1nc2c(O)c3c(c(O)c2nc1C)C1C=CC3CC1	Pol iota inh 14µM (no result: POLB inh)
Cc1c(C(=O)NC(C)C)oc2c1-c1[nH]ncc1CC2	Pol iota inh 25µM
c1ccc(-c2nnc3sc(Cc4cccs4)nn23)cc1	Pol iota inh inconclusive, POLB inh 45µM (no result: PI5P4K alpha inh)
COc1ccc(/C=N/NC(=O)c2nn(-c3ccccc3)c(=O)c3c(N)scc23)cc1	Pol iota inh 13µM, POLK inh 35µM, POLB inh inconclusive (no result: PI5P4K alpha inh)
Cc1ccc(C)c(/C(O)=C2/C(=O)C(=O)N(CCN3CCOCC3)C2c2ccco2)c1 (centres undefined)	Pol eta inh 22µM, Pol iota inh inconclusive, POLK inh inconclusive, POLB inh 7.1µM
CCOc1ccc(NC(=O)CCC(=O)NNC(=O)COc2ccc(C)cc2Br)cc1	Pol iota inh 70.8µM, POLB inh inconclusive
COc1ccc2ccccc2c1/C=N/NC(=O)c1sc(N)c(C#N)c1C	PI5P4K alpha inh -76
Cc1cc(C)n2nc(CNC(=O)c3c(F)cccc3F)nc2n1	none (no result: PI5P4K alpha inh, WRN helicase inh)
Nc1ccc2nc(N)sc2c1	none (no result: POLB inh)
CC1CCN(S(=O)(=O)c2ccc3[nH]c(=O)c(=O)[nH]c3c2)CC1	none (no result: PI5P4K alpha inh)
CCOC(=O)c1sc2nc3c(SCC(=O)O)cc(C(=O)c4ccccc4O)cn3c(=O)c2c1C	Pol eta inh inconclusive, Pol iota inh inconclusive, POLB inh 3.16µM
O=C(O)CSc1nc(-c2ccc(Cl)cc2)nc2c1oc1ccccc12	Pol eta inh inconclusive, POLB inh 56.2µM
CCCSc1cc(N2CCOCC2)nc(-c2ccccc2Cl)n1	POLB inh 79µM
CCN(CC)C(=O)Cn1cc(C(=O)C(=O)N2CCN(c3ccc([N+](=O)[O-])cc3)CC2)c2ccccc21	none
CCCCNc1nc(Oc2ccc(=O)n(C)n2)nc(N(C)C)n1	none (no result: Pol eta inh, PI5P4K alpha inh, WRN helicase inh)
COc1cc2c(cc1OC)C1C(=O)c3c(O)cc4c(c3OC1CO2)C=CC(C)(C)O4 (centres undefined)	none (no result: Pol eta inh, Pol iota inh, PI5P4K alpha inh, POLB inh, WRN helicase inh)
COc1cc(OC)c(N(C)C(=O)c2sc3nc4n(c(=O)c3c2C)CCCC4)cc1Cl	POLB inh 89.1µM (no result: PI5P4K alpha inh, WRN helicase inh)
COC(=O)C1=C(C)N(CCCC(=O)O)C(=O)NC1c1ccc(C(F)(F)F)cc1 (centres undefined)	PI5P4K alpha inh -81
O=S(=O)(c1nccs1)N1CCN(c2nc(-c3cccs3)nc3ccccc23)CC1	none (no result: Pol eta inh, PI5P4K alpha inh, POLB inh, WRN helicase inh)
COc1ccc2cc3cc(C(=O)NCc4ccco4)oc3nc2c1	Pol eta inh 16µM, Pol iota inh inconclusive, POLK inh inconclusive, POLB inh 22µM, WRN helicase inh inconclusive
Cc1cc(N)c2ccccc2[n+]1CCCCCCCCCC[n+]1c(C)cc(N)c2ccccc21	Pol iota inh inconclusive, POLK inh inconclusive, POLB inh 32µM (no result: PI5P4K alpha inh, WRN helicase inh)
CC1(C)Cc2nc3sc4c(SCC(=O)NCc5ccco5)ncnc4c3cc2CO1	Pol eta inh 22µM, POLB inh inconclusive
O=C(O)C1CC(c2ccc(F)cc2)=NO1 (centres undefined)	POLB inh 7.9µM (no result: PI5P4K alpha inh)
COc1ccc(C=C2OC(=O)C(C(C)=O)=C2O)cc1	PI5P4K alpha inh -54.2 (no result: Pol iota inh, POLK inh, POLB inh)
O=C(COC(=O)CCN1C(=O)/C(=C\C=C\c2ccccc2)SC1=S)Nc1cc(F)ccc1F	Pol eta inh 32µM, Pol iota inh 25µM, POLK inh inconclusive, PI5P4K alpha inh -51, POLB inh inconclusive
Cc1cnc(C(=O)OCC(=O)Nc2sc3c(c2C#N)CCC3)cn1	Pol eta inh 22.4µM, Pol iota inh inconclusive, PI5P4K alpha inh inconclusive, WRN helicase inh inconclusive (no result: POLB inh)
Cc1ccc(S(=O)(=O)c2nc(S(C)(=O)=O)sc2N(C)Cc2ccccc2)cc1	Pol iota inh inconclusive (no result: PI5P4K alpha inh, WRN helicase inh)
COc1cc2c(NC3CCN(C)CC3)nc(N3CCN(C)CC3)nc2cc1OCCCN(C)C	Pol iota inh inconclusive (no result: Pol eta inh, PI5P4K alpha inh, POLB inh, WRN helicase inh)
COc1ccc(C(NC(=O)COc2ccc(C#N)cc2)c2ccc(OC)cc2)cc1	none (no result: Pol eta inh, PI5P4K alpha inh, POLB inh, WRN helicase inh)
O=C(Cc1cccs1)Nc1nnc(-c2ccncc2)s1	Pol iota inh 63.1µM, POLB inh inconclusive (no result: PI5P4K alpha inh)
CCCCC[C@H](O)/C=C/C1=C(CCCCCCC(=O)O)C(=O)CC1	Pol eta inh 25.1µM, Pol iota inh 44.7µM, POLK inh 50.1µM!, POLB inh inconclusive, WRN helicase inh inconclusive

Compound activity deposited in PubChem by National Center for Advancing Translational Sciences (NCATS).
